This is a sample that favours compounds with a hit; in the whole collection about 0.92% have one here.
AGP1 TOR yeast = alters AGP1-GFP fluorescence in TOR pathway yeast screen | 320,000 tested, 0.02% active | S. cerevisiae AGP1-GFP multiplex flow cytometry, 3 h; GFP as percent of DMSO wells | GFP response vs DMSO, % at 10 µM;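 active = GFP response relative to DMSO above a set limit, near screen average plus 3 SD, cut at about 150% in these data; inconclusive = fewer than 70 cells counted for the yeast strain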;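 also: median GFP channel fluorescence of the gated AGP1 strain per well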
RPL19A TOR yeast = alters RPL19A-GFP fluorescence in TOR pathway yeast screen; 330,000 tested, 0.3% active; AID 2025; percent response vs DMSO, % at 10 µM; S. cerevisiae RPL19A-GFP strain, flow cytometry, 3 h; hits give low values;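 active = percent response vs DMSO below 50%; inconclusive = fewer than 70 events counted for the yeast strain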;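 also: median channel GFP fluorescence of the barcoded RPL19A-GFP strain; lower means less RPL19A-GFP as with rapamycin TOR inhibition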
CIT2-GFP yeast = modulators of TOR pathway CIT2-GFP in S. cerevisiae; S. cerevisiae CIT2-GFP strain, flow cytometry, 3 h; 100 means same as DMSO wells; 320,000 tested, 0.065% active; GFP response vs DMSO, % at 10 µM;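 active = GFP response relative to DMSO above a set limit, near the screen mean plus 3 SD, cut at about 150% in these data; inconclusive = Fewer than 70 cells measured for a yeast strain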;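 also: ratio of well median GFP fluorescence to mean of DMSO wells on the plate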
MEP2 TOR yeast = modulators of TOR pathway MEP2-GFP in S. cerevisiae; S. cerevisiae MEP2-GFP strain, flow cytometry GFP, 3 h; 100% = DMSO control level; GFP response vs DMSO, % at 10 µM; 330,000 tested, 0.51% active;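 active = GFP response versus DMSO above a set limit, roughly screen mean plus 3 SD, cut at about 180% in these data; inconclusive = fewer than 70 cells counted for a yeast strain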;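 also: median GFP fluorescence of the barcode-gated MEP2-GFP cells per well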
LAP4 TOR yeast = alters LAP4-GFP fluorescence in TOR pathway yeast screen; S. cerevisiae LAP4-GFP multiplex, flow cytometry GFP, 3 h; median GFP as percent of DMSO wells; GFP response vs DMSO, % at 10 µM; 320,000 tested, 0.34% active;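 active = GFP response vs DMSO above a set limit, about the screen mean plus 3 SD, cut at about 150% in these data; inconclusive = under 70 cell events counted for the yeast strain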
Large screens that a line does not name were inactive; [ ] = dose if it differs, or a comment.

Cc1cc(C)c2c(n1)nn1c(NCCCN(C)C)cc(C)nc21	RPL19A TOR yeast 35[may fluoresce violet], CIT2-GFP yeast inconclusive, MEP2 TOR yeast 259[may fluoresce violet]
COc1ccccc1NC(=O)c1cc[n+](C)cc1	none
C=CCCC(=O)N1CCC(n2nccc2NC(=O)c2ccc(OC)cc2)CC1	AGP1 TOR yeast inconclusive, RPL19A TOR yeast 30.9[may fluoresce violet], CIT2-GFP yeast inconclusive
N#Cc1c(N)n(-c2ccc(C(=O)O)cc2)c2nc3ccccc3nc12	AGP1 TOR yeast inconclusive, CIT2-GFP yeast inconclusive, MEP2 TOR yeast 209.3[may fluoresce violet]
CC/C(C)=N/Nc1nc2c(c(=O)[nH]c(=O)n2C)n1CCc1ccccc1	AGP1 TOR yeast inconclusive, CIT2-GFP yeast inconclusive, MEP2 TOR yeast 242[may fluoresce violet]
Cc1ccc(CN2CCSc3sccc3C2=O)cc1	LAP4 TOR yeast 201.8
O=C1c2ccsc2SCCN1Cc1ccc(Cl)cc1	LAP4 TOR yeast 174.7
COc1ccc(N2CCN(C(=S)Nc3ccccc3OC)CC2)cc1	none
CC(C)=CC1C(C(=O)NCCc2ccccc2)C1(C)C (configuration not stated)	none
Cc1cc(-c2csc(NC(=O)c3cc4ccccc4o3)n2)c(C)n1C	none
Cc1ccc(S(=O)(=O)NNC(=O)c2sc(NS(=O)(=O)c3ccccc3)nc2C)cc1	AGP1 TOR yeast inconclusive, CIT2-GFP yeast inconclusive, MEP2 TOR yeast 494[may fluoresce violet]
Cc1ccc(-n2nc3c(c2NC(=O)C2CC2)CS(=O)(=O)C3)cc1	none
CC(C(=O)NCCc1ccc(F)cc1)N1CCN(Cc2ccccc2)CC1 (configuration not stated)	MEP2 TOR yeast 213.1
Oc1c(Br)cc(Br)cc1C=Nc1cccc2ncccc12	LAP4 TOR yeast 191
Cc1cccc(C)c1NC(=O)CSc1nc(C)c(CC(=O)c2ccc(Br)cc2)c(C)c1C#N	CIT2-GFP yeast inconclusive, MEP2 TOR yeast 228.0[may fluoresce violet]
Cc1cc(=S)[nH]c2c(C)cccc12	none
Oc1c(Br)cc(Br)cc1C=Nc1ccc2c(c1)OCCO2	none
O=C(Nc1c2c(nn1-c1ccc([N+](=O)[O-])cc1)CS(=O)(=O)C2)C1CC1	RPL19A TOR yeast 40.1[may fluoresce violet], CIT2-GFP yeast inconclusive
COc1ccc(-c2[nH]ncc2C=O)cc1	none
O=C(NC1CCCC1)C(c1cccs1)N(C(=O)c1csnn1)c1ccccc1F (configuration not stated)	none
COC(=O)Cc1[nH]c(=S)[nH]c1C(=O)OC	none
COc1ccccc1C(=O)NNC(=O)C(=O)Nc1cccc(Cl)c1C	LAP4 TOR yeast 263
O=S1(=O)C=C(Sc2nnc(-c3ccccc3)o2)c2ccccc21	CIT2-GFP yeast inconclusive, LAP4 TOR yeast 258[may fluoresce violet]
CNS(=O)(=O)c1ccc(NCC2COc3ccccc3O2)c([N+](=O)[O-])c1 (configuration not stated)	none
NCCC1CCCC(CCN)N1 (configuration not stated)	RPL19A TOR yeast inconclusive, LAP4 TOR yeast 454[may fluoresce red]
COc1cc2c(cc1OC)CN(C(=O)NS(=O)(=O)c1ccc(C)cc1)CC2	RPL19A TOR yeast 47[may fluoresce violet], CIT2-GFP yeast inconclusive, MEP2 TOR yeast 582[may fluoresce violet]
CC1CCC(NC(=O)CN2C(=O)NC(C)(C)C2=O)CC1 (configuration not stated)	none
Cc1ccc(S(=O)(=O)Nc2nc(C)c(C(=O)NNS(=O)(=O)c3cc(C)ccc3C)s2)cc1	AGP1 TOR yeast inconclusive, CIT2-GFP yeast inconclusive, MEP2 TOR yeast 241[may fluoresce violet]
COc1ccc(CNC2CCCCC2C)c(OC)c1 (configuration not stated)	RPL19A TOR yeast 45[may fluoresce violet], CIT2-GFP yeast inconclusive
Nc1nc(-c2ccc3c(c2)CCCC3)c(CC(=O)O)s1	RPL19A TOR yeast 31.9[may fluoresce violet], CIT2-GFP yeast inconclusive, MEP2 TOR yeast 718.8[may fluoresce violet]
Oc1c(Br)cc(Br)cc1/C=N/c1nc2c(s1)CCCC2	RPL19A TOR yeast 47[may fluoresce violet], CIT2-GFP yeast inconclusive
Cc1cccc(C(=O)NNC(=O)Nc2ccccc2)c1	none
O=C(Cc1cccs1)N1CCCC(c2nc3c(nnn3Cc3ccccc3Cl)c(=O)[nH]2)C1 (configuration not stated)	AGP1 TOR yeast inconclusive, RPL19A TOR yeast 49.9[may fluoresce violet], CIT2-GFP yeast inconclusive, MEP2 TOR yeast 294.0[may fluoresce violet]
CCCN1CCN(C(=O)c2oc3ccccc3c2NC(=O)COc2ccc(OC)cc2)CC1	RPL19A TOR yeast 31
CC(C)C[C@H](N)C(=O)N1CCC(C(=O)N[C@H](C(=O)NC(C)c2ccccc2)C(C)C)CC1 (some centres not stated)	AGP1 TOR yeast inconclusive, RPL19A TOR yeast 15[may fluoresce violet], CIT2-GFP yeast inconclusive, MEP2 TOR yeast 247[may fluoresce violet]
CCOC(=O)C1=C(c2ccccc2)NC(SCC(=O)Nc2ccc(C)cc2)=C(C#N)C1c1ccco1 (configuration not stated)	AGP1 TOR yeast inconclusive, RPL19A TOR yeast 19[may fluoresce violet], CIT2-GFP yeast inconclusive, MEP2 TOR yeast 271[may fluoresce violet]
C#CCOCCOCCOCCNc1nc(N2CCN(C(=O)CCCCCCCCCCNC(=O)Cn3cc(CCCCCN)nn3)CC2)nc(N2CCN(C(=O)CCCCCCCCCCNC(=O)[C@@H](CCC(=O)O)n3cc(CCCCCN)nn3)CC2)n1	none
N#Cc1cc2c(cc1NC(=O)CCn1cnnn1)OCO2	none
COc1ccc2nc(Cl)cc(Cl)c2c1	none
CCNc1nc(Cl)nc(N(NC(C)=O)C(C)C)n1	none
CCOc1ccc(N2CC(C(=O)Nc3ccccc3N3CCOCC3)CC2=O)cc1 (configuration not stated)	RPL19A TOR yeast 38[may fluoresce violet], CIT2-GFP yeast inconclusive, MEP2 TOR yeast 260[may fluoresce violet]
Cc1ccc(S(=O)(=O)c2cc3c(=O)n4ccccc4nc3n(C3CCCC3)c2=N)cc1	AGP1 TOR yeast inconclusive, RPL19A TOR yeast inconclusive, CIT2-GFP yeast inconclusive, MEP2 TOR yeast 291.1[may fluoresce red and violet]
CN1CCCN(C(=O)c2ccc(Br)cc2)CC1	none
CCCN1C2=NS(=O)(=O)CCN2c2ccccc21	CIT2-GFP yeast inconclusive, MEP2 TOR yeast 260[may fluoresce violet] (no result: RPL19A TOR yeast)
CCOC(=O)c1c(NC(=O)CN2CCCc3ccccc32)sc(C(C)=O)c1C	AGP1 TOR yeast inconclusive, CIT2-GFP yeast inconclusive, MEP2 TOR yeast 213[may fluoresce violet]
O=[N+]([O-])c1ccc(OC(F)F)c(/C=N/n2cnnc2)c1	none
O=C(OCC(=O)N1CCN(C(=O)c2ccco2)CC1)c1cc(-c2ccco2)nc2ccccc12	none
N#Cc1c(N)n(-c2ccc(N)cc2)c2nc3ccccc3nc12	none
Nc1ccc2nc(CN3CCOCC3)[nH]c2c1	none
CC1(C)C2CCC1(CS(=O)(=O)Nc1ccccc1)C(=O)C2 (configuration not stated)	none
O=C(/C=C/c1cccs1)NC(=S)NNC(=O)c1ccccc1O	none
